In all, about 58,000 compounds went through this assay and about 3,400 (5.9%) were called active.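 How the source made its calls: active means luminescence count or its row- and column-corrected plate score outside the 99.7% band of the plate's sample wells, on either side; inactive means the rest.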 Shown is part of a subset that was picked to be rich in actives.

This passage reports B-score results from PubChem BioAssay AID641 (Vanderbilt High Throughput Screening Facility, 2007).

In this assay the target is D(1A) dopamine receptor (Homo sapiens) (UniProt P21728). In words: D1 CRE-luciferase signal change, two-sided – cell-based, HEK293 D1, dopamine EC30, D1 allosteric modulator project, primary screen (AID 641). The following applies: dopamine EC30 potentiation, at 10 µM, actives deviate in either direction.
Chain of D(1A) dopamine receptor (Homo sapiens) (P21728 whole entry, looked up): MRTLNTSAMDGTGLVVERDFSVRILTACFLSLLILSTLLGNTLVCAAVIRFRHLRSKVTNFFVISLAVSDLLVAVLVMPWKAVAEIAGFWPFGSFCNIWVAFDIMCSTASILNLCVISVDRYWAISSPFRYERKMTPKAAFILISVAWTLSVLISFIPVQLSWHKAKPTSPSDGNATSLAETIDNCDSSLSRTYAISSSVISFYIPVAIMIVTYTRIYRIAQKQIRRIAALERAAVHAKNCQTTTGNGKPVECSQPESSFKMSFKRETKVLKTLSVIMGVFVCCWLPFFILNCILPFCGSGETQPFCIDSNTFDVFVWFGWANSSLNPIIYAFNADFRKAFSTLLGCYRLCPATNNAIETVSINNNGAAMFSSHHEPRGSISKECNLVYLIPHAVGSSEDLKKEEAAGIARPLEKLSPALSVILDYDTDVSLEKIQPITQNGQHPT
Regarding `CC(=O)Nc1ccc(S(=O)(=O)N2CCCC2C(=O)O)cc1` (stereo unspecified), the B-score is -0.232 (inactive).

`c1ccc(-c2nnc3n2NC(c2ccc4c(c2)OCO4)S3)cc1` (stereo unspecified): the B-score was 7.49 (active).

For `CC(=O)Nc1ccc(S(=O)(=O)N2CCSCC2)cc1`, the B-score is -0.0119 (inactive).

Take `CCCCn1c(CN2CCN(CCO)CC2)nc2ccccc21`: the B-score is 1.03 (inactive).

For `COc1ccc(NC(=O)CN2CCN(S(=O)(=O)c3ccc(F)cc3)CC2)cc1Cl`, the B-score is 0.0874 (inactive).

As for `CCOc1ccccc1C1CC(c2ccc(Cl)cc2)Nc2nc(N)nn21` (stereo unspecified), the B-score was 1.36 (inactive).

`CCCc1[nH]nc2c1C(c1ccc(OC)c(Cn3nc(C)c(Br)c3C)c1)C(C#N)=C(N)O2` (stereo unspecified): the B-score was 0.961 (inactive).

For the compound `COc1ccc(-c2cc(C(F)(F)F)nc(S(C)(=O)=O)n2)cc1OC`, the B-score was 6.58 (active).

In the case of `NC(=O)C1CC=CCC1C(=O)OCC(Cl)=C(Cl)Cl` (stereo unspecified), the B-score was -0.419 (inactive).

With `CC1(C)CC(=O)C(C=NCCC2=CCCCC2)=C(O)C1`, the B-score is 1.52 (inactive).

On to `CCOC(=O)c1c(-c2ccc(C)cc2C)csc1NC(=O)CSc1nnnn1C`, for which the B-score is 0.507 (inactive).

For `CN1C(=O)CC(N2CCN(c3ccccn3)CC2)C1=O` (stereo unspecified), the B-score was -0.0528 (inactive).

With `COc1ccccc1NC(=O)CSc1nnc(Cc2cccn2C)n1-c1ccc(F)cc1`, the B-score is -0.801 (inactive).

For `CC(C)C(=O)Nc1c(C(=O)c2ccc(F)cc2)oc2ccccc12`, the B-score is 1.66 (inactive).

Turning to `c1ccc(CSc2nnc(-c3ccco3)c(-c3ccco3)n2)cc1`, the B-score is 0.706 (inactive).

In the case of `O=C(Cn1nc(Cc2cccnc2)c2ccccc2c1=O)NCC1COc2ccccc2O1` (stereo unspecified), the B-score is 0.362 (inactive).

Take `COC(=O)CSC1=C(C#N)C(c2ccccc2OC)C(C(=O)OC)C(=O)N1` (stereo unspecified): the B-score is 0.897 (inactive).

On to `Cc1cc(C(F)(F)F)nn1-c1nc(-c2ccco2)cc(C(F)(F)F)n1`, for which the B-score was 9.17 (active).

Turning to `COc1ccc(C2CC(=O)C=C(NCC3CCCO3)C2)cc1` (stereo unspecified), the B-score was 0.013 (inactive).

Regarding `CCOC(=O)N1CCN(C(=O)CN(c2ccc(C)c(C)c2)S(=O)(=O)c2ccccc2)CC1`, the B-score is -0.0191 (inactive).

`C=C(C)Cn1c(N2CCN(CC)CC2)nc2c1c(=O)[nH]c(=O)n2C`: the B-score was 0.264 (inactive).

For `CNC(=O)C1CC(=O)N(Cc2ccc3c(c2)OCO3)C(=Nc2ccc(F)cc2)S1` (stereo unspecified), the B-score is -4.24 (active).

For the compound `COC(=O)c1ccc(OC(=O)c2nn(C)cc2Cl)c(OC)c1`, the B-score was -3.71 (active).

Turning to `CCCn1c(=NC(C)=O)c(C(=O)OCC)cc2c(=O)n3ccccc3nc21`, the B-score was 4.16 (active).

Take `CC(=O)Nc1ccc(S(=O)(=O)N2CCC(N(C)CCC(C)C)CC2)cc1`: the B-score was -0.0927 (inactive).

Take `CC(C)NS(=O)(=O)c1ccc(NC(=O)c2cccnc2)cc1`: the B-score is 1.41 (inactive).

`Cc1sc2c(c1C)c(=O)n(-c1ccccc1)c1nncn21`: the B-score was 0.694 (inactive).

For `Cc1ccc(N2C(=O)CC(NCc3ccc4c(c3)OCO4)C2=O)cc1Cl` (stereo unspecified), the B-score was 0.36 (inactive).

Regarding `CC1CCc2c(sc3c2C2=NS(=O)(=O)CCN2C=N3)C1` (stereo unspecified), the B-score is 1.19 (inactive).

Consider `COc1ccc(OC)c(-n2cc3c(=O)n(C)c(=O)n(C)c3c2)c1`, for which the B-score was 1.9 (inactive).

For `CC(=O)NC(C)(C)C1CC=C(C)/C(=N\O)C1` (stereo unspecified), the B-score is 0.674 (inactive).

For the compound `O=C(C1CCN(S(=O)(=O)c2cccs2)CC1)N1CCCCCC1`, the B-score is -0.0225 (inactive).

On to `COc1ccc(CNC(=O)c2cc3c(=O)n4ccccc4nc3n(CC3CCCO3)c2=N)cc1` (stereo unspecified), for which the B-score was -0.73 (inactive).

With `Cn1c(C(=O)NCCCN2CCCCC2)cc2sccc21`, the B-score was -0.452 (inactive).

As for `O=C(O)Cc1ccc(NC(=O)c2cccs2)cc1`, the B-score was -1.14 (inactive).

For the compound `CCn1c2c(c3ccc(OC)cc31)CCCC2=O`, the B-score was 0.923 (inactive).

Turning to `Fc1ccc(OCc2nn3c(Cn4nnc5ccccc54)nnc3s2)cc1`, the B-score was -0.628 (inactive).

For `C=CCNC(=O)C1CC=CCC1C(=O)O` (stereo unspecified), the B-score is 0.00169 (inactive).

As for `CCn1c(SCC(=O)Nc2ccc3c(c2)OCCO3)nc2c(c1=O)SC(C)C2` (stereo unspecified), the B-score is 2 (inactive).

`CC(NC(=O)CN1CCN(Cc2ccc(Cl)cc2)C1=O)c1ccc2c(c1)OCCO2` (stereo unspecified): the B-score was -0.383 (inactive).

For the compound `FC(F)Oc1ccccc1C1CC(c2ccc(Br)s2)Nc2ncnn21` (stereo unspecified), the B-score was 0.0618 (inactive).

`COCCNc1nc(-n2nc(C)cc2C)nc2sc3c(c12)CCCC3`: the B-score is 0.116 (inactive).

Regarding `Cc1ccc(-n2ncc3c2ncn2nc(-c4ccco4)nc32)c(C)c1`, the B-score was 0.753 (inactive).

Take `CCc1nnc(NC(=O)c2cccs2)s1`: the B-score is -1.13 (inactive).

In the case of `O=C(Nc1c(C(=O)N2CCCCC2)cnn1-c1ccccc1)c1ccco1`, the B-score was -0.19 (inactive).

In the case of `COC(=O)c1c(NC(=O)CSc2nc3c(c(=O)n(C)c(=O)n3C)n2C(C)C)sc(C)c1C`, the B-score was 3.35 (inactive).

In the case of `COc1cc(-c2nc(-c3ccncc3)no2)cc(OC)c1OC`, the B-score was 0.324 (inactive).

Consider `Cc1cc(C(=O)O)c(S(C)(=O)=O)s1`, for which the B-score was 0.833 (inactive).

As to `O=C(CSc1nnc2ccccn12)c1ccccc1`, the B-score is -0.291 (inactive).

Take `CC(C)Nc1nc(N(c2ccccc2)c2ccccc2)nc(-n2ccnc2)n1`: the B-score was 0.848 (inactive).

`CN(C)CCNC(CC(=O)Nc1ccc(Cl)c(Cl)c1)C(=O)O` (stereo unspecified): the B-score is 0.834 (inactive).

For the compound `N#CCCN1CCN(S(=O)(=O)c2ccc(S(=O)(=O)N3CCCC3)cc2)CC1`, the B-score is 0.478 (inactive).

Take `CCN(CC)S(=O)(=O)c1cccc(C(=O)Nc2cc(C)nn2-c2nc(C)cc(C)n2)c1`: the B-score was 0.0356 (inactive).

With `CC1CCN(c2oc(-c3ccccc3F)nc2C#N)CC1`, the B-score was 8.13 (active).

For the compound `Nc1nnc(C2CCCC2)s1`, the B-score is -1.25 (inactive).

As to `CC(=O)c1c(C)c[nH]c1C`, the B-score is -3.34 (active).

`Cc1ccc(C(CC(=O)O)Nc2nc(N3CCCCC3)nc(N3CCCCC3)n2)cc1` (stereo unspecified): the B-score is -0.363 (inactive).

For `N#Cc1c2c(c(N3CCN(CCO)CC3)n3c1nc1ccccc13)CCCC2`, the B-score was 4.34 (active).

Turning to `COc1ccc(Nc2cc(C)nc(-n3nc(C)cc3C)n2)cc1`, the B-score is 7.36 (active).

In the case of `CCOc1ccccc1C1CC(c2ccccc2)Nc2nc(N)nn21` (stereo unspecified), the B-score is 5.88 (active).

Turning to `CC1CCCN(Cc2nc3c(c(=O)n(C)c(=O)n3C)n2Cc2cccc3ccccc23)C1` (stereo unspecified), the B-score is -0.313 (inactive).

As to `COCCNC(=O)Cn1cc2c(n1)CCCCC2`, the B-score is -0.978 (inactive).

Turning to `CCc1c(O)nc(SCC(=O)N2CCCCC2)n(-c2ccccc2C)c1=O`, the B-score is 0.0102 (inactive).

Regarding `CCSC1=C(C#N)C(=O)n2c1cc1c2CCCC1`, the B-score was -0.914 (inactive).

Regarding `O=C(Nc1nc(-c2ccc3c(c2)OCO3)cs1)c1ccncc1`, the B-score was -3.4 (active).

Regarding `COc1ccccc1Nc1nc(N)nc(CN(C)C2CCCCC2)n1`, the B-score was -0.094 (inactive).

Turning to `COc1ccc(C(=O)c2oc3ccc(Br)cc3c2NC(C)=O)cc1`, the B-score is -0.206 (inactive).

As for `CCOc1ccc(-c2nnn(CC(=O)N3CCN(c4ccc(F)cc4)CC3)n2)cc1OCC`, the B-score was -0.401 (inactive).

As for `COCCNC(=O)COc1ccc(C)c(C)c1`, the B-score was 0.751 (inactive).

As to `CCC(C)n1[nH]c(=O)cc1N` (stereo unspecified), the B-score was -0.0177 (inactive).

For the compound `COc1ccc(CCNC(=O)c2cc3sccc3n2C)cc1OC`, the B-score was 4.1 (active).

Turning to `Cc1cccc(N2CCN(Cc3c(C)n(C)n(-c4ccccc4)c3=O)CC2)c1C`, the B-score was -0.359 (inactive).

Consider `Cc1cccc(N2CCN(C(c3ccccc3)c3nnnn3CC3CCCO3)CC2)c1C` (stereo unspecified), for which the B-score is -1.87 (inactive).

On to `CCOc1cccc(-c2nnc3sc(COc4ccc(OC)cc4)nn23)c1`, for which the B-score was -0.0728 (inactive).

In the case of `CCn1cc(C(=O)NCc2ccc3c(c2)OCO3)c2cc(OC)c(OC)cc2c1=O`, the B-score was 0.436 (inactive).

Turning to `O=C(CSc1nnc2scc(-c3ccc(F)cc3)n12)NCc1ccco1`, the B-score is 6.74 (active).

As to `O=c1c2c(nc3n1CCCCC3)sc1c(O)cccc12`, the B-score was -6.41 (active).

As to `c1ccc(COc2nsnc2N2CCOCC2)cc1`, the B-score was 5.03 (active).

With `CCn1cc(C(=O)NCC2COc3ccccc3O2)c2cc(OC)c(OC)cc2c1=O` (stereo unspecified), the B-score was 5.22 (active).

In the case of `CCn1cc(C(=O)NCc2ccc(OC)cc2OC)c(=O)c2ccc(C)nc21`, the B-score is 5.55 (active).

In the case of `COc1ccc(-c2cc(C(F)(F)F)n3nc(C(=O)N4CCOCC4)c(Cl)c3n2)cc1`, the B-score is -1.29 (inactive).

For `CCCCNc1nc2ccccc2nc1NS(=O)(=O)c1cccs1`, the B-score is 19.3 (active).

As to `CCOc1ccccc1Oc1cn[nH]c1-c1ccc(OC)cc1O`, the B-score is -0.51 (inactive).

Consider `CCN1C(=O)CS/C1=N\c1nccs1`, for which the B-score is 0.211 (inactive).

As to `COC(=O)COc1ccc2oc(=O)cc(C)c2c1`, the B-score was 0.00198 (inactive).

As for `CCOC(=O)C1CCCN(C(=O)CN(c2ccc(OC)cc2)S(=O)(=O)c2c(C)noc2C)C1` (stereo unspecified), the B-score is 0.03 (inactive).

`CCCc1nc(N)nc2c1C(=O)CC(C)(C)C2`: the B-score is 14.2 (active).

In the case of `Cc1noc(C)c1S(=O)(=O)N1CCCC(C(=O)Nc2nccs2)C1` (stereo unspecified), the B-score is -0.254 (inactive).

For the compound `CCOC(=O)c1c(NC(=O)CSc2nnc(C)c(=O)[nH]2)sc2c1CCC2`, the B-score was 1.36 (inactive).

Turning to `Cc1c(CN2CCC(C)CC2)c(=O)n(-c2ccccc2)n1C`, the B-score was 0.319 (inactive).

As to `COc1cccc(CNC(=O)C2CCN(S(=O)(=O)c3cccc4cccnc34)CC2)c1`, the B-score was 0.421 (inactive).

With `Cc1ccc2c(c1)N(CCCC(=O)NCc1cccnc1)C(=O)CO2`, the B-score is -0.742 (inactive).

`CC(c1cccnc1)N(CCN(C)C)C(=O)Nc1ccc(Cl)c(Cl)c1` (stereo unspecified): the B-score is -1.22 (active).

For `COc1ccc(-n2nc3c(c2NC(=O)Cc2cccc(C)c2)CS(=O)C3)cc1` (stereo unspecified), the B-score is 0.123 (inactive).

In the case of `COc1ccc(-c2nn(-c3ccccc3)cc2C(=O)Nc2nc(CC(C)=O)ns2)cc1`, the B-score is 0.451 (inactive).

In the case of `Cc1cccc(-n2nc3c(c2NC(=O)c2ccc(Br)o2)CSC3)c1C`, the B-score was 0.109 (inactive).

Consider `CCOc1ccc(C(=O)Nc2cc(OC)ccc2OC)cc1`, for which the B-score is 0.0877 (inactive).

Regarding `Cc1ccc(S(=O)(=O)NC(=O)N2CCCC(C)(C)C2)cc1`, the B-score is -6.08 (active).

Consider `CCc1ccccc1N(CC(=O)NCCSCc1ccco1)S(C)(=O)=O`, for which the B-score was 0.0216 (inactive).

`Cc1ccc(C)c(NC(=O)CSc2nnc(Cc3cccn3C)n2-c2ccc(F)cc2)c1`: the B-score was -0.0122 (inactive).

As for `O=C(c1cccs1)N(C(=O)c1cccs1)c1ccccn1`, the B-score is -0.339 (inactive).
